Assay results: article PMC9911399, “Two distinct binding modes provide the RNA-binding protein RbFox with extraordinary sequence specificity”
Changes are numbered by the printed parent chain; changes in the protein carry UniProt numbers. The full ranking holds about 16,000 sequences; the median of “ka relative to ugcaugu” is about 0.0091, and the highest 2% start at about 0.032. This excerpt belongs to a sample that is enriched for the highest values.

B1: CGUCGAU (DNA:RNA)
RNA: GGGAGACCGGAAUUCAGAUUGUCCCGUCGAUUUAAAUCCCGUCGUAGCCACCA
DNA 1: CAATCTGAATTCCGGTCTCCC
DNA 2: TGGTGGCTACGACGGGATT
B2: AGGUGGG (DNA:RNA)
RNA: B1 RNA with C25A, U27G, C28U, A30G, U31G
DNA 1: CAATCTGAATTCCGGTCTCCC
DNA 2: TGGTGGCTACGACGGGATT
B3: CCUAAUC (DNA:RNA)
RNA: B1 RNA with G26C, C28A, G29A, A30U, U31C
DNA 1: CAATCTGAATTCCGGTCTCCC
DNA 2: TGGTGGCTACGACGGGATT
B4: CCCUUAA (DNA:RNA)
RNA: B1 RNA with G26C, U27C, C28U, G29U, U31A
DNA 1: CAATCTGAATTCCGGTCTCCC
DNA 2: TGGTGGCTACGACGGGATT
B5: AACGCGA (DNA:RNA)
RNA: GGGAGACCGGAAUUCAGAUUGUCCAACGCGAUUAAAUCCCGUCGUAGCCACCA
DNA 1: CAATCTGAATTCCGGTCTCCC
DNA 2: TGGTGGCTACGACGGGATT
B6: UCAGGUU (DNA:RNA)
RNA: B1 RNA with C25U, G26C, U27A, C28G, A30U
DNA 1: CAATCTGAATTCCGGTCTCCC
DNA 2: TGGTGGCTACGACGGGATT
B7: ACUCGCA (DNA:RNA)
RNA: B1 RNA with C25A, G26C, A30C, U31A
DNA 1: CAATCTGAATTCCGGTCTCCC
DNA 2: TGGTGGCTACGACGGGATT
B8: AACAGAA (DNA:RNA)
RNA: B5 RNA with G28A, C29G, G30A
DNA 1: CAATCTGAATTCCGGTCTCCC
DNA 2: TGGTGGCTACGACGGGATT
B9: AAACGGU (DNA:RNA)
RNA: B5 RNA with C27A, G28C, C29G, A31U
DNA 1: CAATCTGAATTCCGGTCTCCC
DNA 2: TGGTGGCTACGACGGGATT
B10: CUGAUGA (DNA:RNA)
RNA: B5 RNA with A25C, A26U, C27G, G28A, C29U
DNA 1: CAATCTGAATTCCGGTCTCCC
DNA 2: TGGTGGCTACGACGGGATT
B11: UGAUGAA (DNA:RNA)
RNA: B1 RNA with C25U, U27A, C28U, U31A
DNA 1: CAATCTGAATTCCGGTCTCCC
DNA 2: TGGTGGCTACGACGGGATT
B12: ACCAGGC (DNA:RNA)
RNA: B5 RNA with A26C, G28A, C29G, A31C
DNA 1: CAATCTGAATTCCGGTCTCCC
DNA 2: TGGTGGCTACGACGGGATT
B13: GGAUUGC (DNA:RNA)
RNA: B5 RNA with A25G, A26G, C27A, G28U, C29U, A31C
DNA 1: CAATCTGAATTCCGGTCTCCC
DNA 2: TGGTGGCTACGACGGGATT
B14: GUAAUGC (DNA:RNA)
RNA: B5 RNA with A25G, A26U, C27A, G28A, C29U, A31C
DNA 1: CAATCTGAATTCCGGTCTCCC
DNA 2: TGGTGGCTACGACGGGATT
B15: GAAAUGC (DNA:RNA)
RNA: B5 RNA with A25G, C27A, G28A, C29U, A31C
DNA 1: CAATCTGAATTCCGGTCTCCC
DNA 2: TGGTGGCTACGACGGGATT
B16: CCGUUGC (DNA:RNA)
RNA: B5 RNA with A25C, A26C, C27G, G28U, C29U, A31C
DNA 1: CAATCTGAATTCCGGTCTCCC
DNA 2: TGGTGGCTACGACGGGATT
B17: AGGAGGC (DNA:RNA)
RNA: B5 RNA with A26G, C27G, G28A, C29G, A31C
DNA 1: CAATCTGAATTCCGGTCTCCC
DNA 2: TGGTGGCTACGACGGGATT
B18: GUAUUGC (DNA:RNA)
RNA: B5 RNA with A25G, A26U, C27A, G28U, C29U, A31C
DNA 1: CAATCTGAATTCCGGTCTCCC
DNA 2: TGGTGGCTACGACGGGATT
B19: UGAAUGA (DNA:RNA)
RNA: B5 RNA with A25U, A26G, C27A, G28A, C29U
DNA 1: CAATCTGAATTCCGGTCTCCC
DNA 2: TGGTGGCTACGACGGGATT

Each binder was assayed against T1, RBFOX1 RRM (Homo sapiens, UniProt Q9NWB1 109-208) (assay: EMSA; HiTS-Eq, 1 nM pool, 10 min; buffer printed only for the single-RNA assays: 10 mM Tris pH 7.5, 150 mM NaCl, 3.4 mM EDTA, 0.001% NP-40, 30 C). Conditions: tags: His6 N-terminal (pET28a); label: 5' 32P.
T1 sequence: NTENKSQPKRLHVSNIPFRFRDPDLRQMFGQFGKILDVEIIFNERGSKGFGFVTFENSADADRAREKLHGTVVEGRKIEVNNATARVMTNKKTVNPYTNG
Outline: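 Purified RbFox RRM (wild type or mutant) was equilibrated for 10 min in 50 µL with 1 nM of a 5′-radiolabelled pool of RNA with 7 randomized nucleotides, its flanks annealed to DNA oligonucleotides, across increasing protein concentrations. Free RNA was separated by 8% native PAGE, excised, reverse-transcribed, PCR-barcoded and sequenced on an Illumina HiSeq 2500. Relative association constants came from read-count changes of each variant against the control reaction, normalised to the cognate motif.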

| Binder | binding signal |
| --- | --- |
| B1 | 0.00831 KA relative to UGCAUGU |
| B2 | 0.0126 KA relative to UGCAUGU |
| B3 | 0.00151 KA relative to UGCAUGU |
| B4 | 0.00271 KA relative to UGCAUGU |
| B5 | 0.00453 KA relative to UGCAUGU |
| B6 | 0.0129 KA relative to UGCAUGU |
| B7 | 0.0123 KA relative to UGCAUGU |
| B8 | 0.00258 KA relative to UGCAUGU |
| B9 | 0.0059 KA relative to UGCAUGU |
| B10 | 0.0162 KA relative to UGCAUGU |
| B11 | 0.0191 KA relative to UGCAUGU |
| B12 | 0.00626 KA relative to UGCAUGU |
| B13 | 0.0376 KA relative to UGCAUGU |
| B14 | 0.0131 KA relative to UGCAUGU |
| B15 | 0.0136 KA relative to UGCAUGU |
| B16 | 0.0124 KA relative to UGCAUGU |
| B17 | 0.0129 KA relative to UGCAUGU |
| B18 | 0.0151 KA relative to UGCAUGU |
| B19 | 0.0319 KA relative to UGCAUGU |
